Results: PubChem BioAssay (EPA / NIEHS)
Inconclusive results are not listed. The source made the active and inactive calls. How the source made its calls, unless noted: active means hit-call score of the fitted dose curve at least 0.9, where 1 is the maximum; inactive means score below 0.9.

What was measured:
[1] = biological target: Nuclear respiratory factor 1 (Homo sapiens) (UniProt Q16656); test: ATG_NRF1_CIS: Attagene CIS-FACTORIAL HepG2 Assay for human Nuclear Respiratory Factor 1 (NRF1) Orphan Gene (AID 2282987); details: HepG2 NRF1 cis-element reporter, Attagene multiplex; actives raise or lower the signal
Sequence of Nuclear respiratory factor 1 (Homo sapiens) (Q16656 whole entry, looked up): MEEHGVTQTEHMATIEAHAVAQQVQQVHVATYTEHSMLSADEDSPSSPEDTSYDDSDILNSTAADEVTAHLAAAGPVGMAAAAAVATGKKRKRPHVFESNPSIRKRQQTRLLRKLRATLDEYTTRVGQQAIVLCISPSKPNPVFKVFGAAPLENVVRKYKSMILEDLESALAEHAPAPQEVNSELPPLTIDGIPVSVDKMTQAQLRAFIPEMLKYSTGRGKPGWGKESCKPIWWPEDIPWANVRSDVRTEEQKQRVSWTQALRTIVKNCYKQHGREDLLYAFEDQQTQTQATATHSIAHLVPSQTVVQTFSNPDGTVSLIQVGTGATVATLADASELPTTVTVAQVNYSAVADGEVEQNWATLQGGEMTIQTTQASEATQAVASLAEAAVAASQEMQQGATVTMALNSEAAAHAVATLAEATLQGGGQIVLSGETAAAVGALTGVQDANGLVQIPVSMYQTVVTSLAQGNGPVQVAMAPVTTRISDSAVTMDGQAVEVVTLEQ
Outline: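 Human hepatoma HepG2 cells carrying transfected promoter-regulated reporter units were incubated with test chemicals for 24 h. Reporter transcripts were measured by RT-PCR plus capillary electrophoresis, and endpoints derived by bidirectional fitting with DMSO as baseline.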

[2] = ATG_NFI_CIS: Attagene CIS-FACTORIAL HepG2 Assay for human Nuclear Factor I (NFI) (AID 2282989); details: HepG2 cis-regulatory reporter, NFI response element transcription; actives raise or lower the signal
Outline: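 Endogenous TF activity in HepG2 cells transiently transfected with cis-element-driven multiplexed reporter units, read 24 h after dosing. Reporter mRNA quantified by RT-PCR, 6-FAM labelling, HpaI digestion and capillary electrophoresis; bidirectional fit versus DMSO.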

[3] = biological target: Myc proto-oncogene protein (Homo sapiens) (UniProt P01106); test: ATG_Myc_CIS: Attagene CIS-FACTORIAL HepG2 Assay for human Myelocytomatosis (Myc) Proto-Oncogene Transcription Factor (AID 2282990); details: HepG2, Attagene cis-reporter transcription factor activity; actives raise or lower the signal
Sequence of Myc proto-oncogene protein (Homo sapiens) (P01106 whole entry, looked up): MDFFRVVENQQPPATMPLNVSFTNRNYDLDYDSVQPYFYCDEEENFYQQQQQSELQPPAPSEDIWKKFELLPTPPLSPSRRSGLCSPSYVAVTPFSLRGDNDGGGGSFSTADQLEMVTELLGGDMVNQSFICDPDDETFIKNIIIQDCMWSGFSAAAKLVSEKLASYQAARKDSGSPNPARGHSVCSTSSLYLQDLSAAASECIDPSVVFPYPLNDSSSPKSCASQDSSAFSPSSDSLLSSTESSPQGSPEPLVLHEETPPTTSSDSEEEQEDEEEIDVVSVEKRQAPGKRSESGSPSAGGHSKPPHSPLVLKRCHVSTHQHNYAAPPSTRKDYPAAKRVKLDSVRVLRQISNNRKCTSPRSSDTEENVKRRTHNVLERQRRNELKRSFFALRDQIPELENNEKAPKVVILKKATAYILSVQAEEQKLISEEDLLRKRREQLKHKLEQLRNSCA
Outline: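 Multiplexed cis-reporter transcription in HepG2 cells after 24 h chemical treatment. Reporter mRNA measured by RT-PCR and capillary electrophoresis fluorescence; activity fitted bidirectionally against DMSO control.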

[4] = ATG_NF_kB_CIS: Attagene CIS-FACTORIAL HepG2 Assay for human Nuclear Factor Kappa B (NF-kB) (AID 2282991); details: HepG2 Attagene cis-factorial NF-kB reporter mRNA; actives raise or lower the signal
Outline: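 Multiplexed cis-reporter assay in transiently transfected HepG2. 24 h treatment; RNA isolated, RT-PCR, labelled fragments resolved by CE. DMSO baseline.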

[5] = ATG_NRF2_ARE_CIS: Attagene CIS-FACTORIAL HepG2 Assay for human Nuclear Factor Erythroid 2 Related Factor 2 (NFR2) response to Antioxidant Response Elements (ARE) (AID 2282992); details: HepG2 Attagene ARE/NRF2 reporter, transcription factor activity; actives raise or lower the signal
Outline: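 Transient MRTU transfection of HepG2; 24 h compound exposure; TriZol RNA, RT with oligo(dT), PCR, 6-FAM primer extension, HpaI cut, CE. Bidirectional fit vs DMSO.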

[6] = ATG_Oct_MLP_CIS: Attagene CIS-FACTORIAL HepG2 Assay for human Octamer-Binding Transcription Factor (Oct) (AID 2282993); details: HepG2 Attagene cis-factorial Oct reporter, mRNA; actives raise or lower the signal
Outline: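 HepG2 cells transiently transfected with cis-element-driven reporter transcription units (endogenous TF activity); 24 h compound exposure. Reporter mRNA quantified by RT-PCR, 6-FAM labelling, HpaI digestion and capillary electrophoresis; bidirectional fit versus DMSO baseline.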

[7] = biological target: Cellular tumor antigen p53 (Homo sapiens) (UniProt P04637); test: ATG_p53_CIS: Attagene CIS-FACTORIAL HepG2 Assay for human p53 Transcription Factor (AID 2282994); details: HepG2 p53 cis-element reporter, Attagene mRNA; actives raise or lower the signal
Sequence of Cellular tumor antigen p53 (Homo sapiens) (P04637 whole entry, looked up): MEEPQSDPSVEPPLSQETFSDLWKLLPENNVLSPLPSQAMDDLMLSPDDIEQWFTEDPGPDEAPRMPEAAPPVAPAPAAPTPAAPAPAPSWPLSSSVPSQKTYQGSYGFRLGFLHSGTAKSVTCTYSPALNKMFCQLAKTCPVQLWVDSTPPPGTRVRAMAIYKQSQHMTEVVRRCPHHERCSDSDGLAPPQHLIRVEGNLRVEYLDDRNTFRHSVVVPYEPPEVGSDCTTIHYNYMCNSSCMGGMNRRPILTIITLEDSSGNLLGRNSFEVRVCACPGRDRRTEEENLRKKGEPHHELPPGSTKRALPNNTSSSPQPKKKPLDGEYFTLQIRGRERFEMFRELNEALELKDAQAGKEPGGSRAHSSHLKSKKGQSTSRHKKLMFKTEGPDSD
Outline: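 HepG2, transient MRTU transfection (cis promoter elements, endogenous TFs); 24 h dosing; RNA isolation, RT-PCR, 6-FAM primer extension, HpaI digest, CE fluorescence; bidirectional fit vs DMSO.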

[8] = BSK_3C_TissueFactor: BioMAP Diversity Plus: 3C Assay for Tissue Factor Biomarker Activity (AID 2282997); details: BioMAP 3C HUVEC, tissue factor biomarker readout; actives raise or lower the signal
Outline: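 ELISA read-out of Tissue Factor levels on human umbilical vein endothelium collected 24 h after chemical dosing. Gain or loss of signal was fitted relative to DMSO.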

[9] = BSK_3C_uPAR: BioMAP Diversity Plus: 3C Assay for Urokinase-type plasminogen activator receptor (uPAR) Biomarker Activity (AID 2282998); details: BioMAP 3C HUVEC, uPAR biomarker ELISA; actives raise or lower the signal
Outline: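 Primary human umbilical vein endothelial cells, 3C system; surface uPAR measured by ELISA 24 h after dosing. Cytotoxicity via SRB total protein in parallel cultures; bidirectional fit against DMSO.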

[10] = BSK_3C_VCAM1: BioMAP Diversity Plus: 3C Assay for Vascular cell adhesion molecule 1 (VCAM1) Biomarker Activity (AID 2282999); details: BioMAP 3C HUVEC, VCAM1 ELISA, cytokine-stimulated; actives raise or lower the signal
Outline: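 Human umbilical vein endothelial cells were dosed with compound for 24 h, after which cell-surface VCAM-1 was quantified by ELISA. Bidirectional curve fitting used DMSO as negative control and activity baseline.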

[11] = BSK_4H_Eotaxin3: BioMAP Diversity Plus: 4H Assay for Eotaxin 3 Biomarker Activity (AID 2283000); details: primary human endothelial cells (HUVEC); actives raise or lower the signal;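 further: CCL26 protein level quantified by ELISA in parallel with SRB cytotoxicity check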
Outline: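 Chemicals were added to human umbilical vein endothelium cultures, and Eotaxin-3 was quantified by ELISA at 24 h. Values were derived by bidirectional fitting with DMSO serving as negative control and activity baseline.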

[12] = read-out: Intercellular Adhesion Molecule 1 (ICAM1), ICAM1 (gene 3383); test: BSK_3C_ICAM1: BioMAP Diversity Plus: 3C Assay for Intercellular Adhesion Molecule 1 (ICAM1) Biomarker Activity (AID 2283003); details: primary human endothelial cells (HUVEC); actives raise or lower the signal
Outline: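 Human vascular endothelial primary cells, 3C conditions, 24 h treatment. ICAM-1 by ELISA.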

[13] = BSK_3C_Proliferation: Cell Proliferation Assessment in the BioMAP Diversity Plus: 3C Assay (AID 2283006); details: primary human endothelial cells (HUVEC);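 on AC50: potency may reflect either rise or fall in cell number versus DMSO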
Outline: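 Proliferation of human vascular endothelial primary cells after 48 h dosing, quantified as SRB-stained protein at 560 nm relative to DMSO.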

[14] = biological target: Peroxisome proliferator-activated receptor gamma (Homo sapiens) (UniProt P37231); test: ATG_PPARg_TRANS: Attagene TRANS-FACTORIAL HepG2 Assay for human Peroxisome Proliferator-activated Receptor-gamma (PPARg) (AID 2283007; active means hit-call score of the fitted dose curve at least 0.9, where 1 is the maximum)
Sequence of Peroxisome proliferator-activated receptor gamma (Homo sapiens) (P37231 whole entry, looked up): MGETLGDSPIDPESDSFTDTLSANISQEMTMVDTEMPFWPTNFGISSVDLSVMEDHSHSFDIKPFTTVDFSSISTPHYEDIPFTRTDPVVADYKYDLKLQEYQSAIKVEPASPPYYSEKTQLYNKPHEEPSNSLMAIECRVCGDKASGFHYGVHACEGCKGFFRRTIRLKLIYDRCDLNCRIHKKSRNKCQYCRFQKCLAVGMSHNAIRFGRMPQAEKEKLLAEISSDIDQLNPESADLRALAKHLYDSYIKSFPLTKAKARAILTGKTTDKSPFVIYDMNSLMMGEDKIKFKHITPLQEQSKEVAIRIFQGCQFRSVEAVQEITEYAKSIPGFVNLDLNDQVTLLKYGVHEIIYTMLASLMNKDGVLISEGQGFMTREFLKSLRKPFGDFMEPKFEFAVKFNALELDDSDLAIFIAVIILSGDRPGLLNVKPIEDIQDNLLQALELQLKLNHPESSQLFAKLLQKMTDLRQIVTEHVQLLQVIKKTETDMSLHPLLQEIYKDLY
Outline: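 Human hepatoma HepG2, transient MRTU transfection, 24 h treatment. mRNA reporter signal by RT-PCR plus capillary electrophoresis, fluorescence detection; fitted for increase over DMSO negative control.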

[15] = biological target: Nuclear receptor subfamily 1 group I member 2 (Homo sapiens) (UniProt O75469); test: ATG_PXR_TRANS: Attagene TRANS-FACTORIAL HepG2 Assay for human Pregnane X Receptor (PXR) (AID 2283008; active means hit-call score of the fitted dose curve at least 0.9, where 1 is the maximum)
Sequence of Nuclear receptor subfamily 1 group I member 2 (Homo sapiens) (O75469 whole entry, looked up, the tested form may be a part): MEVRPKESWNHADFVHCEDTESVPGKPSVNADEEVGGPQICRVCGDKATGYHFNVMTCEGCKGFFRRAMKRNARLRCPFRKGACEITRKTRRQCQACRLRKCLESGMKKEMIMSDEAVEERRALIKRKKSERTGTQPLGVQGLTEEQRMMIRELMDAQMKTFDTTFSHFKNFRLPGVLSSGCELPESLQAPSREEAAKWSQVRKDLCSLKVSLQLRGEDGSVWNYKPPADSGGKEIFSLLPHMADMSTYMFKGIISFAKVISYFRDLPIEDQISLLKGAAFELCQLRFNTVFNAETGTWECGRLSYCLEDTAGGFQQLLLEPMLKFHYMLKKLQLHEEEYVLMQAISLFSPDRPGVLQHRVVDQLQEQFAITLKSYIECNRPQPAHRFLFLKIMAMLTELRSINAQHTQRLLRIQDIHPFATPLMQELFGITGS
Outline: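 Read-out is fluorescence of labelled reporter cDNA fragments separated by capillary electrophoresis after RT-PCR and HpaI digestion. Source: HepG2 cells carrying PXR-GAL4/UAS reporter constructs, treated 24 h; activity fitted upward relative to DMSO.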

[16] = biological target: human Retinoic Acid Receptor gamma (RARg), RARG (gene 5916) (UniProt P13631); test: ATG_RARg_TRANS: Attagene TRANS-FACTORIAL HepG2 Assay for human Retinoic Acid Receptor gamma (RARg) (AID 2283009; active means hit-call score of the fitted dose curve at least 0.9, where 1 is the maximum;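 on AC50: AC50 is for reporter induction above DMSO meaning RARg activation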)
Sequence of human Retinoic Acid Receptor gamma (RARg), RARG (gene 5916) (P13631 whole entry, looked up, the tested form may be a part): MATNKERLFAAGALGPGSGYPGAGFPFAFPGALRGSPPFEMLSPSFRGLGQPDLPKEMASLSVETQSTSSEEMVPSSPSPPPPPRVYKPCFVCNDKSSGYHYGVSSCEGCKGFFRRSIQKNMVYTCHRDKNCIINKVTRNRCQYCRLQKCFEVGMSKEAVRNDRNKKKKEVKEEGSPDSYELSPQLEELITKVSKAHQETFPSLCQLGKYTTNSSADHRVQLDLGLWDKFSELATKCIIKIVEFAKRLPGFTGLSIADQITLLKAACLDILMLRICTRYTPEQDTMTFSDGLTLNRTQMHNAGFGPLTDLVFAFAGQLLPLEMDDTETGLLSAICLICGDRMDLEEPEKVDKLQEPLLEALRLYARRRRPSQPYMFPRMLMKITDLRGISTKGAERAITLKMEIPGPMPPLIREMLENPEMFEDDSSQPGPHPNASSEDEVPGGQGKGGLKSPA
Outline: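 HepG2, RARg-GAL4 TRANS system, 24 h exposure; reporter mRNA by RT-PCR + CE fluorescence; increase over DMSO.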

[17] = biological target: human Peroxisome Proliferator-activated Receptor alpha (PPARa), PPARA (gene 5465) (UniProt Q07869); test: ATG_PPARa_TRANS: Attagene TRANS-FACTORIAL HepG2 Assay for human Peroxisome Proliferator-activated Receptor alpha (PPARa) (AID 2283001; active means hit-call score of the fitted dose curve at least 0.9, where 1 is the maximum)
Sequence of human Peroxisome Proliferator-activated Receptor alpha (PPARa), PPARA (gene 5465) (Q07869 whole entry, looked up, the tested form may be a part): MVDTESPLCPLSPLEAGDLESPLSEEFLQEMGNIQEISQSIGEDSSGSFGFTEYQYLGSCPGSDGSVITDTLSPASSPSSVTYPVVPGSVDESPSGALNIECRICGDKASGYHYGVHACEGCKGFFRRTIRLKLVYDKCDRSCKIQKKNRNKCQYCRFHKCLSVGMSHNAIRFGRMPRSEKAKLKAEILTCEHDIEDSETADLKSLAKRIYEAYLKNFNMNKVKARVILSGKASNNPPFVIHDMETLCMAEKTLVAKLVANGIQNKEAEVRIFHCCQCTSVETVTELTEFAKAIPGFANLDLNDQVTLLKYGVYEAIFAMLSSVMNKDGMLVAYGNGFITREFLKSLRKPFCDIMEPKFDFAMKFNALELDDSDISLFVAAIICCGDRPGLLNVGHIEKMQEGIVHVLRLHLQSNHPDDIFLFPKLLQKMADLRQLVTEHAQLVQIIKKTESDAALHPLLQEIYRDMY
Outline: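 HepG2 cells transiently transfected with multiplexed GAL4-UAS reporter units and chimeric NR-Gal4 constructs were dosed for 24 h. Reporter mRNA was measured by RT-PCR with fluorescent labelling and capillary electrophoresis; gain of signal fitted against DMSO.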

[18] = biological target: human Peroxisome Proliferator-activated Receptor delta (PPARd), PPARD (gene 5467) (UniProt Q03181); test: ATG_PPARd_TRANS: Attagene TRANS-FACTORIAL HepG2 Assay for human Peroxisome Proliferator-activated Receptor delta (PPARd) (AID 2283002; active means hit-call score of the fitted dose curve at least 0.9, where 1 is the maximum)
Sequence of human Peroxisome Proliferator-activated Receptor delta (PPARd), PPARD (gene 5467) (Q03181 whole entry, looked up, the tested form may be a part): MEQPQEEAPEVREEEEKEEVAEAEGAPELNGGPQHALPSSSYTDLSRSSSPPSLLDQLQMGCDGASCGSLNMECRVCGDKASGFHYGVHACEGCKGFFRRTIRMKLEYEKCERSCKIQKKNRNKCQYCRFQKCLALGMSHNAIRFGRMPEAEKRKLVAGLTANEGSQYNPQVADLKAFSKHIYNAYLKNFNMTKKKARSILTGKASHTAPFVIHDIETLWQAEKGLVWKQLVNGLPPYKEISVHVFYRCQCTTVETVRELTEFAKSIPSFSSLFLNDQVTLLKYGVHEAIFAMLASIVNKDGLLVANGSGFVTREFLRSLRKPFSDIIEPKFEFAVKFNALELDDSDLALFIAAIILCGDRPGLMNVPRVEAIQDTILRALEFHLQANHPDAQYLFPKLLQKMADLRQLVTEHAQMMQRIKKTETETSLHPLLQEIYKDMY
Outline: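 Multiplexed trans-activation format: HepG2 liver cells expressing exogenous NR-Gal4 chimeras and GAL4-UAS reporters were exposed for 24 h. Reporter mRNA was detected by RT-PCR with capillary electrophoresis fluorescence; activity fitted as gain of signal relative to DMSO.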

[19] = biological target: human Retinoic Acid Receptor beta (RARb), RARB (gene 5915) (UniProt P10826); test: ATG_RARb_TRANS: Attagene TRANS-FACTORIAL HepG2 Assay for human Retinoic Acid Receptor beta (AID 2283004; active means hit-call score of the fitted dose curve at least 0.9, where 1 is the maximum)
Sequence of human Retinoic Acid Receptor beta (RARb), RARB (gene 5915) (P10826 whole entry, looked up): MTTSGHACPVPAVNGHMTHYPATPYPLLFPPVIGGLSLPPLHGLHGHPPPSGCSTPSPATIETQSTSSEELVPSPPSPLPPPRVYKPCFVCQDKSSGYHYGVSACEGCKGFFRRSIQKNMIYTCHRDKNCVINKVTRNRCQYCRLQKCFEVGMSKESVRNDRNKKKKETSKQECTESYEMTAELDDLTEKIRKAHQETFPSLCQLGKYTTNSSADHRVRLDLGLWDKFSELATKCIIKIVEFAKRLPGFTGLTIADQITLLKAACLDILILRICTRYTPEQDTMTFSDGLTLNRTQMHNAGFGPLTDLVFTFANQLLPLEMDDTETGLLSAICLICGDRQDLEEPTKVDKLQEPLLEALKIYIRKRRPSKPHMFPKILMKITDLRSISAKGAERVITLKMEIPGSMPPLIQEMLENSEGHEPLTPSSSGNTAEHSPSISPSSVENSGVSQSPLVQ
Outline: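 Transient transfection of HepG2 with multiple reporter units → chemical dosing, 24 h → total RNA isolation → RT with oligo(dT) → reporter-specific PCR, 6-FAM primer extension, HpaI digest → capillary electrophoresis. Positive direction vs DMSO control.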

[20] = biological target: Retinoic acid receptor alpha (Homo sapiens) (UniProt P10276); test: ATG_RARa_TRANS: Attagene TRANS-FACTORIAL HepG2 Assay for human Retinoic Acid Receptor alpha (RARa) (AID 2283005; active means hit-call score of the fitted dose curve at least 0.9, where 1 is the maximum;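 on AC50: potency for increased reporter signal meaning RARa activation over DMSO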)
Sequence of Retinoic acid receptor alpha (Homo sapiens) (P10276 whole entry, looked up, the tested form may be a part): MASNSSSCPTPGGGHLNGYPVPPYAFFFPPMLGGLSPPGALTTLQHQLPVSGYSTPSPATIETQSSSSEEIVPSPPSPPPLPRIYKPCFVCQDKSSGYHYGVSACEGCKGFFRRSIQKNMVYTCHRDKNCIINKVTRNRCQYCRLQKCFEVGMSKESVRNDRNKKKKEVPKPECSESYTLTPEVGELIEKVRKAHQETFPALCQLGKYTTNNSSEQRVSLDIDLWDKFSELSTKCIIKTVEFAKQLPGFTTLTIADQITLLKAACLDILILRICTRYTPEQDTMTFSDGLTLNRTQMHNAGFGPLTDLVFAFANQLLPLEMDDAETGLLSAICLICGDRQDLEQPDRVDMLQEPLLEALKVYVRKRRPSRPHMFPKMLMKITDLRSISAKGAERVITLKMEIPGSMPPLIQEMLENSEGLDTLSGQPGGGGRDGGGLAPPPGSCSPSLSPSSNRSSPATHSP
Outline: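 HepG2 cells transiently transfected with multiple reporter units expressing chimeric RARα-GAL4 fusion, with GAL4-UAS-driven reporters. After 24 h compound exposure, reporter mRNA induction quantified by RT-PCR and capillary electrophoresis with fluorescent labeling; gain-of-signal fitted relative to DMSO control.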

Measured: AC50

Cc1cccc([N+](=O)[O-])c1C
active: [15] 5.4 µM
not listed: [17] | [18] | [19] | [20]
inactive: all other assays above

CCCCCCCCCCC
not listed: [11] | [14] | [15] | [18] | [19] | [20]
inactive: all other assays above

CCCCCCC(=O)OCC
active: [15] 57.3 µM
not listed: [11] | [14] | [17]
inactive: all other assays above

CCCCN(CCCC)CCCC
not listed: [11] | [14] | [16] | [19] | [20]
inactive: all other assays above

Nc1ccc2c(c1)C(=O)c1ccccc1C2=O
active: [5] 3.98 µM | [9] 6.96 µM | [14] 21 µM
not listed: [11] | [16] | [17] | [18] | [20]
inactive: all other assays above

CC1=C(/C=C/C(C)=C/C=C/C(C)=C/CO)C(C)(C)CCC1
active: [3] 139 µM | [5] 44.2 µM | [10] 33 µM | [20] 0.073 µM | [13] 27.6 µM | [14] 28.1 µM | [15] 0.28 µM | [16] 0.117 µM
not listed: [11] | [17] | [18]
inactive: all other assays above

CCCCCC(=O)O
not listed: [11] | [14] | [15] | [19] | [20]
inactive: all other assays above

COc1ccc(C)cc1N
not listed: [11] | [15] | [20]
inactive: all other assays above
